An excerpt weighted towards active compounds, which were near 3.8% of everything screened.
697 NFkB inh = lowers PMA/ionomycin-induced NF-kB signal in 697 B cells; hit rate 0.33% among 330,000; 697 B-cell NF-kB luciferase reporter, 16 h; inhibition, % at 4 µM; in the data active means inhibition above about 35%
Shn3 3UTR inh = inhibitors of Schnurri-3 3'UTR reporter in osteoblasts | Clone20 osteoblast Shn3 3'UTR firefly luciferase, 24 h | inhibition, % at 12.5 µM | hit rate 0.52% among 360,000 | AID 588674;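 active means mean inhibition of at least 75% with every replicate also reaching 75%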;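 further: 0% = median of neutral control wells and 100% = pilot-screen positive control compound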
Jurkat NFkB inh = lowers PMA/ionomycin-induced NF-kB signal in Jurkat cells; inhibition, % at 4 µM; hit rate 0.53% among 330,000; PMA/ionomycin-induced NF-kB luciferase reporter, luminescence; in the data active means inhibition above about 50%
Gli-Sufu block = antagonists of Gli-Sufu signaling; Sufu-KO-LIGHT fibroblasts, Gli luciferase reporter luminescence; hit rate 0.74% among 340,000; inhibition, % at 5 µM; AID 588413;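 active means inhibition above about 55%, limit read from the data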;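 further: 0% = DMSO-treated cells and 100% = wells with medium but no cells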
Mdm2 MdmX PPI = disrupts the human Mdm2-MdmX interaction. O15151+Q00987. hit rate 3% among 330,000. AID 485346. inhibition, % at 8 µM. SaOS-2 split-luciferase Mdm2/MdmX complementation, luminescence;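 active means inhibition of at least 50% at 8 µM in the primary screen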
Target sequence (O15151 whole entry, looked up): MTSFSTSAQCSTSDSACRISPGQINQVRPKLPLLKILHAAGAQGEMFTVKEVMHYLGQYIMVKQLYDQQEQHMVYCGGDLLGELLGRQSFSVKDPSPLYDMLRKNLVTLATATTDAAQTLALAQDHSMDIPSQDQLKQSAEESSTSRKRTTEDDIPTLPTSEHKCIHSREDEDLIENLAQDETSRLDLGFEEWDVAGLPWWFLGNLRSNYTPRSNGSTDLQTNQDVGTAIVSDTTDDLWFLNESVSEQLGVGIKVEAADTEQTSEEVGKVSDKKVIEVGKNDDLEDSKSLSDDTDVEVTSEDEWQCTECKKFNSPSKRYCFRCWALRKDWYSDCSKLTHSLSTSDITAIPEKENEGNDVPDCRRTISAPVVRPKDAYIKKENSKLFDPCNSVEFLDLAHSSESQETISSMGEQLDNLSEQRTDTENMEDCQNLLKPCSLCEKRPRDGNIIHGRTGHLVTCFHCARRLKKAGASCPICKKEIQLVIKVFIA
Target sequence (Q00987 whole entry, looked up): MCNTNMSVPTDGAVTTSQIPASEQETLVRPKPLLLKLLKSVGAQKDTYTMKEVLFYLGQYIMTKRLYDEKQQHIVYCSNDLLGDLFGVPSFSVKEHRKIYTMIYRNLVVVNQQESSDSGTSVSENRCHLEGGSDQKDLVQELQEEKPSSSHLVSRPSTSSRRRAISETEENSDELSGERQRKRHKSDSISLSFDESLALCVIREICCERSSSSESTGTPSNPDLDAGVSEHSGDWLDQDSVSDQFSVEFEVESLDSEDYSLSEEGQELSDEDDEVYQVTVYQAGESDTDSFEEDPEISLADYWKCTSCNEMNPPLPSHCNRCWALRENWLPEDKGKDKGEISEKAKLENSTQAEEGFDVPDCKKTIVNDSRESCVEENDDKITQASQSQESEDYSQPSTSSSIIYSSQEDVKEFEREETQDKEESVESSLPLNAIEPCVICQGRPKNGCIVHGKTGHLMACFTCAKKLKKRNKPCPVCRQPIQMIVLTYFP
Gli-Sufu confirm = confirmation of Gli-SUFU pathway antagonists; shares compounds with Gli-Sufu block; Sufu-KO-LIGHT cells, Gli luciferase reporter, luminescence; inhibition, % at 5 µM; hit rate 40% among 2,500; AID 602428;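 active means mean inhibition at 5 µM reaching about 45%, limit read from the data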;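 further: plate controls were DMSO-treated cells for no effect and wells lacking cells for full effect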
SufuKO cytotox = cytotoxicity counter-screen for Gli-SUFU antagonists | shares compounds with Gli-Sufu block | Sufu-KO-LIGHT cells cytotoxicity, ATP luminescence | cytotoxicity, % at 5 µM | hit rate 32% among 2,500 | AID 651994;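 active means mean cytotoxicity at 5 µM above about 25%, limit read from the data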;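 further: cells exposed to compound overnight for roughly 16 to 18 hours; plate controls were DMSO wells with cells for no effect and medium without cells for full effect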
Wnt3a cs = inhibits Wnt3a reporter, counter-screen for Gli-SUFU antagonists | Wnt-LIGHT cells, Wnt3a-driven luciferase reporter, luminescence | hit rate 20% among 2,500 | inhibition, % at 6.25 µM | shares compounds with Gli-Sufu block;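 active means mean inhibition above about 25%, limit read from the data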
The depositor's hits bear a star; · = no result shown.

SMILES	697 NFkB inh	Shn3 3UTR inh	Jurkat NFkB inh	Gli-Sufu block	Mdm2 MdmX PPI	Gli-Sufu confirm	SufuKO cytotox	Wnt3a cs
CC(C)(C)NC(=O)c1cccc(NC(=O)c2ccc(NC(=O)c3ccco3)cc2)c1	-13	11	-18	75*	15	18	12	-87
Cc1ccc(C(=O)NCCN(C)C)c(C)c1	-66	8	-15	0	-26	·	·	·
CCN(C[C@H]1N[C@@](CC)(C(=O)OC)[C@H]2C(=O)N(Cc3ccccc3)C(=O)[C@@H]12)C(=O)Nc1ccc(C)cc1	-3	-22	-1	4	19	·	·	·
Cc1cccc2nc(-c3cccc(NC(=O)c4ccc(Cl)cc4)c3)cn12	-44	8	-3	-13	-13	·	·	·
CC(=O)NNc1ncnc2c1cnn2-c1ccccc1	3	6	10	57*	-4	20	31*	-10
O=C(Nc1ccccc1NC(=O)c1csnn1)c1csnn1	0	5	13	-3	5	·	·	·
CCOC(=O)C1=C(C)NC(C)=C(C(=O)OCC)C1C	26	-6	-3	53	32	15	1	11
CCCc1nc(SCC(=O)Nc2cc(C)on2)c2ccccc2n1	6	-24	-10	6	24	·	·	·
CC1(C)CC(=O)N(c2ccc(Cl)cc2Cl)C(=O)C1	16	-19	15	68*	19	7	4	-12
CCC(C)[C@H]1CN=C(N)N1CCc1cccc2ccccc12 (stereo not given in full)	-25	28	21	62*	40	66*	24	8
Cc1ccc(NC(=O)CN2C(=O)N/C(=C\c3ccco3)C2=O)cc1	11	-29	3	1	-1	·	·	·
COc1cccc(COC(=O)c2nn(-c3ccccc3)nc2N)c1	3	-1	1	-10	-33	·	·	·
Cc1c(NS(=O)(=O)c2ccc(NCCN3CCOCC3)c([N+](=O)[O-])c2)c(=O)n(-c2ccccc2)n1C	-6	7	-12	-5	11	·	·	·
CCCNC(=O)c1ccc(N2CCC3(CC2)CC(c2ccccc2)=NO3)c(NC(=O)c2cccc(C)c2)c1	-25	3	25	52	12	25	15	-108
COc1ccc(-c2cc(C(=O)N3CCCCCC3)c3ccccc3n2)cc1	-27	-19	-9	50	3	16	22	-11
O=C(CCN1C(=O)/C(=C\c2cccs2)SC1=S)Nc1ccccn1	21	7	16	4	11	·	·	·
CN1CCN(NC(=O)c2ccc(Cl)c(S(=O)(=O)Nc3ccc(Cl)cc3)c2)CC1	10	24	-18	12	5	·	·	·
NC(=O)c1ccc(N2CCN(c3ccccc3F)CC2)c([N+](=O)[O-])c1	4	29	6	57*	10	21	13	-7
CCN(CC)S(=O)(=O)c1ccc(C)c(NC(=O)CNc2cccc(S(=O)(=O)N3CCOCC3)c2)c1	4	4	16	9	24	·	·	·
O=C(Nc1ccc(S(=O)(=O)NCc2ccco2)cc1)c1ccc(F)cc1	-30	23	-13	-2	28	·	·	·
COc1ccc(-n2c(C)cc(C(=O)CN3C(=O)c4ccccc4C3=O)c2C)cc1	-11	8	-3	96*	-12	-3	10	-41
COc1ccc(/C=C(/NC(=O)c2ccccc2)C(=O)N/N=C/c2ccc3c(c2)OCO3)cc1OC	·	-3	·	84*	·	18	0	-7
Cc1ccc(/C=C/c2onc(C)c2S(=O)(=O)N2CCC(C(=O)NC(C)(C)C)CC2)cc1	10	-10	7	-4	12	·	·	·

Assay outcomes: PubChem BioAssay, several laboratories
